Data from PubChem BioAssay AID1645875 (National Center for Advancing Translational Sciences (NCATS), 2021).
Results filed as inconclusive are left out. Active and inactive are the calls of the source. Calls follow the shape of the dose curve; as a rule, active = well fitted inhibition curve with a large enough effect; inconclusive = small, poorly fitted or top-dose-only effect; inactive = no such curve, though single readings can be large or run the other way.

Target: N-terminal Xaa-Pro-Lys N-methyltransferase 1 (Homo sapiens) (UniProt Q9BV86)
Assay: Orthogonal qHTS for Inhibitors of N-terminal methyltransferase 1 (NTMT1): ThioGlo Assay
Conditions: NTMT1 SAHH-coupled ThioGlo fluorescence, 30 min; series mostly up to 84.5 µM; activity, negative = inhibition: at the top concentration
Description: Assay Submitter (PI): Rong Huang Ph.D. Purdue University, West Lafayette, IN 47907 The N-terminal methytransferase 1 is the first methyltransferase that methylates protein alpha-N-amines and plays an important role in regulating cell mitosis, chromatin interactions and DNA repair. It is observed to be over-expressed in various cancer patient tissues like malignant melanoma and colorectal cancer tissues. Knockdown of NTMT1 in cancer cells causes cell mitotic defects and enhances sensitivity to DNA damaging chemotherapeutics. […] These critical cellular processes in which NTMT1 is implicated, coupled with emerging links to cellular dysfunction, strengthen the inference that NTMT1 is a compelling novel anticancer target. Progress have been made in understanding the molecular properties of NTMT1 and the biological consequences of protein alpha-N-terminal methylation, but there are no specific small molecule probes available for NTMT1 to fully characterize its MTase activity. To address this unmet need, a panel of assay is created and established to enable quantitative high-throughput screening (qHTS) for novel, potent, and selective small molecule NTMT1 inhibitors. Two orthogonal qHTS that use different reagents (ThioGlo vs. MTaseGlo) are developed for primary robotic screening against the NCATS chemical library of more than 400,000 small molecules. Identified inhibitors are reacquired, validated, and further characterized. […] Early Translation Branch (ETB) National Center for Advancing Translational Sciences (NCATS) National Institute of Health (NIH)
Materials: NTMT1 enzyme, substrate SPKRIA, control peptide RCC1-6 is provided by the Huang laboratory. MTaseGlo Assay: PROTOCOL TABLE; SEQUENCE No. (e.g., 1, 2, 3, etc.); […] (e.g., Cells, Incubation, Reagent, etc.); VALUE; DESCRIPTION 1; Enzyme; 3 uL; Dispense enzyme mixture (final concentrations of 125 nM NTMT1) into Greiner 1536-well black / solid bottom assay plate (Greiner Bio One, Monroe, NC). 2; Compounds; 23 nL; Compounds (at various concentration) and 1uM final concentration of RCC1-6 (SPKRIA) control were transferred via a Kalypsys Pin Tool (Wako USA) equipped with a 1536-slotted pin array (Wako Automation, Richmond, VA). 3; Incubation; 1 min; Incubate at room temperature. 4; Substrate; 1 uL; Dispense 1 uL of substrate solution (100uM SAM, 10uM SAHH, 15uM ThioGlo3 final concentration) was added to the wells bringing the final assay volume to 4uL. The assay plate was covered with metal lids. 5; Detection; Fluorescence; Initial fluorescence readout (background signal) was detected using the ViewLux microplate imager with an excitation filter of 340 nm and 450 nm emission filter. 6; Incubation; 30 min; Assay plates were incubation at room temperature in the dark. 7; Detection; Fluorescence; Final fluorescence readout was detected using the ViewLux microplate imager with an excitation filter of 340 nm and 450 nm emission filter. The data was normalized to the background fluorescence.

Chain of N-terminal Xaa-Pro-Lys N-methyltransferase 1 (Homo sapiens) (Q9BV86 whole entry, looked up): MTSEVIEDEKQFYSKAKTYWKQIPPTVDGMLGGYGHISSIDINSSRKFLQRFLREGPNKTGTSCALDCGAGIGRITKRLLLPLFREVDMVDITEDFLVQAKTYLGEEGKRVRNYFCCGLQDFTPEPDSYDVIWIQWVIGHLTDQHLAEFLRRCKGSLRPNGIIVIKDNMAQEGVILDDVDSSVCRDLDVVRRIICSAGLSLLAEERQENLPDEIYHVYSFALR

Compound | activity, negative = inhibition | Potency
NC(=O)c1cccc(-c2cc(OC(=O)NC3CCCCC3)ccc2O)c1 | -7.27% [at 114 µM] (inactive) | –
COc1cc2c(NC3CCN(C4CCCCC4)CC3)nc(N3CCCN(C)CC3)nc2cc1OCCCN1CCCCC1 | – | 43.5 µM (active)
COc1ccc2cc3c(NC(=O)c4ccco4)nn(C)c3nc2c1 | – | 49.4 µM (active)
CNCCCOc1cc2nc(N3CCCN(C)CC3)nc(NC3CCN(C)CC3)c2cc1OC | – | 43.5 µM (active)
O=C(Nc1ccc(S(=O)(=O)C(F)(F)F)cc1)C1=CCN(c2ncccc2C(F)(F)F)CC1 | 49.9% [at 114 µM] (inactive) | –
COc1cc2c(NC3CCN(C(C)C)CC3)nc(N3CCCCCC3)nc2cc1OCCCN1CCCC1 | – | 38.8 µM (active)
CCOc1ccc(Nc2nc(-c3c(C)nc4ccccn34)cs2)cc1 | – | 3.12 µM (active)
Cc1cccc(/C=C/c2ccccc2)n1 | -27% (inactive) | –
Fc1ccccc1CNCc1ccc(-c2ccnc3[nH]ccc23)cc1 | – | 49.4 µM (active)
COc1cc2c(NC3CCN(C4CCCCC4)CC3)nc(N3CCCCC3)nc2cc1OCCOCCN(C)C | – | 43.5 µM (active)
c1cc(CN2CCCCC2)cc(OCCCNc2nc3ccccc3s2)c1 | -14.1% (inactive) | –
CCNC(=O)c1noc(-c2cc(C(C)C)c(O)cc2O)c1-c1ccc(CN2CCOCC2)cc1 | -4.32% (inactive) | –
CN(C)CCCC1(c2ccc(F)cc2)OCc2cc(C#N)ccc21 (stereo not given) | 25.7% (inactive) | –
CC(C)c1cc2c(c(O)c1O)[C@@]13CCCC(C)(C)C1[C@@H](O)[C@@H]2OC3=O (stereo not given in full) | – | 12.2 µM (active)
COc1ccc(-c2cc3c(C)nc(N)nc3n(C3CCC(OCCO)CC3)c2=O)cn1 (stereo not given) | – | 13.9 µM (active)
CC(C)c1cc(CNc2nc(Nc3cc(C4CC4)[nH]n3)cc(N3CCN(C)CC3)n2)on1 | – | 7.84 µM (active)
COc1ccc(C2=Nn3c(nnc3-c3ccccc3F)SC2)cc1OC1CCCC1 | -26.7% (inactive) | –
Nc1ncnc2c1nc(N)n2[C@@H]1O[C@H](CO)[C@@H](O)[C@H]1O | – | 27.8 µM (active)
COc1cc2c(NC3CCN(CC4CCCCC4)CC3)nc(N3CCCN(C)CC3)nc2cc1OCCCN1CCCCC1 | – | 43.5 µM (active)
Cc1cnc(Nc2ccc(F)cc2Cl)nc1-c1c[nH]c(C(=O)NC(CO)c2cccc(Cl)c2)c1 (stereo not given) | – | 6.22 µM (active)

Compound | activity, negative = inhibition | Potency
COc1cc2c(NC3CCN(C)CC3)nc(N3CCCN(C)CC3)nc2cc1OCCCCCN | – | 30.8 µM (active)
OCc1ccc(-c2ccc(-c3ccc(CO)s3)o2)s1 | – | 19.2 µM (active)
CN(C)c1ccc(Nc2nc(N)n(C(=O)c3c(F)cccc3F)n2)cc1 | – | 4.94 µM (active)
COc1ccc(C2CC(=O)N3CN(C4CCCCC4)CSC3=C2C#N)cc1 (stereo not given) | – | 6.89 µM (active)
COc1cc(CCc2ccc(OCC=C(C)C)cc2)cc(OC)c1OC | -15% (inactive) | –
Nc1ccc(C(=O)Nc2cccc(-c3nc(N4CCOCC4)c4oc5ncccc5c4n3)c2)cn1 | – | 22.1 µM (active)
C[N+]1(C)CCC(OC(=O)C(c2ccccc2)c2ccccc2)CC1 | – | 2.74 µM (active)
Fc1cc(Nc2nc(-c3ccncc3)nc3ccccc23)ccc1N1CCNCC1 | – | 21.8 µM (active)
O=C([C@@H]1CCCN(c2ccc3[nH]c(C4(n5cc(Cl)cn5)CC4)nc3n2)C1)N1CCCC1 | – | 22.1 µM (active)
CNC(=O)c1ccccc1Nc1cc(Nc2ccc(N3CCOCC3)cc2OC)ncc1C(F)(F)F | – | 8.79 µM (active)
COc1cc2c(NC3CCN(CC4CCCCC4)CC3)nc(N3CCCN(C)CC3)nc2cc1OCCOCCN(C)C | 299% (inactive) | –
NCCOc1cc(C(=O)Nc2cc(OCCN)c3ccccc3n2)nc(C(=O)Nc2cc(OCCN)c3ccccc3n2)c1 | – | 19.4 µM (active)
CCN1CCCN(c2nc(NC3CCN(C(C)C)CC3)c3cc(OC)c(OCCCN4CCCCC4)cc3n2)CC1 | – | 38.8 µM (active)
CC[C@@H](C)Nc1cc(C(=O)NC2CC3CC[C@@H](C2)N3c2ccc(C(=O)C3CC3)cn2)c(C)cc1C(N)=O (stereo not given in full) | – | 35 µM (active)
Cc1cc(C)c2c(N)c(C(=O)NCc3ccc(Cl)cc3)sc2n1 | 137% [at 114 µM] (inactive) | –
Cc1ccnc(NC(=S)N2CCN(c3cc(C(F)(F)F)cc(C(F)(F)F)c3)CC2)c1 | – | 4.35 µM (active)
Fc1cc(-c2cccc3ncc(-c4cnn(C5CCNCC5)c4)nc23)cc(F)c1CN1CCOCC1 | – | 34.5 µM (active)
O=C(NCCN1CCCC1)c1cc(-c2ccc(CN3CCOCC3)cc2)nc2ccc(F)cc12 | – | 24.1 µM (active)
O=C(O)c1ccc(Cc2c(-c3cccc(-c4ccccc4)c3)[nH]n(-c3nc(C(=O)O)cs3)c2=O)cc1 | -6.37% (inactive) | –
Cc1cc(O)c2c(c1)C(=O)c1cc(O)cc(O)c1C2=O | – | 27.4 µM (active)
